p53ts 39C tox: kills p53ts cells at the nonpermissive temperature; H1299-p53A138V viability at 39C, ATP luminescence, 24 h; Potency, µM (titrated, usually from 46.1 µM), usual class: cytotoxic; actives 1.5% (n = 130,000); AID 902; note: nearly all actives have a fitted effect of over 55% in size
Imprint erasure: induces erasure of genomic imprints in mouse ES cells; actives 0.02% (n = 110,000); mouse ES Peg3-LacZ reporter, beta-gal luminescence, 40 h; Potency, µM (top dose mostly 60.7 µM), most hits filed as activators
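Gelatin-coated wells received 300 freshly trypsinized female ES cells with a Peg3LacZ-Neo reporter on the maternal allele, then incubated 40 hours at 37C. BetaGlo was added for 5 minutes at room temperature before a single luminescence read.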
IkB sig inh: inhibitors of IkB signaling in ABC-DLBCL cells; ABC-DLBCL IkBa-CBG/CBR dual luciferase ratio, 4 h; response scale: scaled: untreated 0%, proteasome inhibitor 100%; Potency, µM (titrated, usually from 57.1 µM); actives 0.04% (n = 110,000); active = well fitted curve in the direction sought with a large enough effect in the signal ratio, not every such curve was filed as active; inconclusive = small, poorly fitted or top-dose-only effect, or a change in a side signal; the % refers to the signal ratio;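 note: the direction sought is a rising ratio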
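In this assay, an IκBα–CBG68 fusion accumulates when IKK-driven degradation is blocked; native CBR normalizes for cell number. OCI-Ly3 cells were treated 4 h with compound and doxycycline, then green and red light read after Chroma-Glo addition.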
p53ts 32C tox: cytotoxicity in p53ts cells at permissive temperature. H1299-p53A138V at 32C, ATP luminescence viability, 24 h. Potency, µM (series often up to 46.1 µM), hits mostly cytotoxic. actives 0.93% (n = 130,000); note: nearly all actives have a fitted effect of over 55% in size
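H1299-p53 A138V cells (temperature-sensitive p53) exposed 24 h to up to 46 uM compound at 32C, where p53 is wild-type in conformation. Viability read as ATP luminescence and normalised to DMSO and 100 uM tamoxifen. AC50 fitted with the Hill equation.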
Of the large screens only hits and unclear results are named; the others gave an inactive call; ! = not active in a repeat. Shown are actives, neighbours in structure and some others; about 1.7% of the full set was active somewhere. Unless noted, calls come from the whole dose curve; as a rule, active = well fitted curve in the direction sought with a large enough effect; inconclusive = small, poorly fitted or top-dose-only effect, or another doubt; inactive = no such curve, though single readings can be large; an effect the other way counts as inactive or inconclusive.

N#CC(=C(/N)Sc1ccccc1N)/C(C#N)=C(/N)Sc1ccccc1N	IkB sig inh inconclusive
O=C1c2ccccc2N(Cc2ccc(Cl)cc2)C2=NCCN12	none (no result: Imprint erasure, IkB sig inh)
Cc1cc(=O)[nH]c(S/C=C/c2ccccc2)n1	p53ts 39C tox 5µM, IkB sig inh inconclusive, p53ts 32C tox 6.3µM
COc1ccc(NC(=O)CCCS(=O)(=O)c2nc(-c3ccc(OC)c(OC)c3)cc(C(F)(F)F)n2)cc1OC	p53ts 39C tox 2.5µM, IkB sig inh inconclusive, p53ts 32C tox inconclusive
Cc1cc(C)c(NC(=O)Cn2c(=O)n(Cc3ccc(C(=O)NCc4ccc5c(c4)OCO5)cc3)c(=O)c3ccccc32)c(C)c1	p53ts 39C tox 5µM, p53ts 32C tox inconclusive
Cc1ccc(NC(=O)c2ccc3ccccc3n2)nc1	p53ts 39C tox inconclusive, IkB sig inh inconclusive, p53ts 32C tox 13µM
CCc1ccc(NC(=O)Cn2cc(S(=O)(=O)c3ccc(F)cc3)c(=O)c3cc(OC)ccc32)cc1	p53ts 39C tox 13µM, p53ts 32C tox inconclusive
COc1ccc(C=Nc2c(O)ccc3ccccc23)cc1OC	none
COc1ccc(C(=O)Nc2cc(C)on2)cc1	p53ts 39C tox 6.3µM, p53ts 32C tox 7.9µM
O=C(COc1ccc(Cl)cc1Cl)NC(=O)N1CCCCC1	p53ts 39C tox inconclusive, p53ts 32C tox 13µM
Cc1ccc2nc(NC(=O)c3cccs3)sc2c1	p53ts 39C tox 7.94µM, IkB sig inh inconclusive, p53ts 32C tox inconclusive (no result: Imprint erasure)
COc1ccc2nc3c(cc2c1)Cc1ccccc1-3	p53ts 39C tox 0.794µM, p53ts 32C tox 0.794µM (no result: IkB sig inh)
CCOc1ccc(/C=C/C(=O)c2cccs2)cc1	p53ts 32C tox 25µM (no result: IkB sig inh)
COc1ccc(-c2cc(C(F)(F)F)nc(S(=O)(=O)CCCC(=O)Nc3ccccc3C(F)(F)F)n2)cc1OC	p53ts 39C tox 5µM, IkB sig inh inconclusive, p53ts 32C tox inconclusive
CCOc1ccc(NC(=O)Cn2c(=O)n(-c3ccccc3)c(=O)c3ccc(C(=O)NCc4ccc5c(c4)OCO5)cc32)cc1	p53ts 39C tox 13µM, p53ts 32C tox inconclusive
O=C(Nc1cccc(-c2nc3ccccc3[nH]2)c1)c1ccco1	none
c1ccc(C2=Nn3c(nnc3-c3n[nH]c4c3CCC4)SC2)cc1	none
CCc1ccc(-n2nc(CO)c(C(=O)NCC(c3ccccc3)c3ccccc3)n2)cc1	none
CC(=O)c1ccc(S(=O)(=O)Nc2cccc(-c3ccc(N4CCCC4)nn3)c2)cc1	p53ts 39C tox inconclusive, IkB sig inh inconclusive
Nc1ccc(-c2nc3ccccc3[nH]2)cc1	p53ts 39C tox inconclusive, p53ts 32C tox 10µM
N#C/C(=C\c1c[nH]c2ccccc12)C(=O)c1ccc(O)c(O)c1	p53ts 39C tox inconclusive, IkB sig inh inconclusive, p53ts 32C tox inconclusive
O=C1C(=O)N(Cc2ccc(Cl)c(Cl)c2)c2ccccc21	p53ts 39C tox 6.3µM, IkB sig inh inconclusive, p53ts 32C tox inconclusive
COc1cccc2sc(NC(=O)c3ccc4c(c3)OCCO4)nc12	p53ts 39C tox 5µM, IkB sig inh inconclusive, p53ts 32C tox inconclusive
CC/C=C\CC[C@H](O)C1=CCCCC1=O	none (no result: Imprint erasure, IkB sig inh)
Cc1ccc(OC(=O)CSc2nnc(-c3ccc4c(c3)OCO4)o2)cc1	none
Cc1cc(C(=O)Nc2nc3ccc(S(C)(=O)=O)cc3s2)c(C)o1	p53ts 32C tox inconclusive
O=C(O)C[C@H](Nc1ccccc1)C(=O)O	none
O=C(O)/C=C(/C(=O)O)[C@]12CCN3CC4=CCO[C@@H]5CC(=O)N[C@@H]1C5[C@H]4C[C@H]32 (some centres not stated)	none (no result: p53ts 39C tox, IkB sig inh, p53ts 32C tox)
Cc1ccc2[nH]cc(C(c3ccccc3)c3ccc(C)s3)c2c1 (configuration not stated)	p53ts 39C tox 13µM, IkB sig inh inconclusive, p53ts 32C tox inconclusive
COc1ccc(NC(=O)CSc2nnc(NC(=O)Nc3ccc(OC)cc3)s2)cc1	p53ts 39C tox inconclusive
CN(Cc1ccco1)c1ccnc(-c2cccc(NS(C)(=O)=O)c2)n1	p53ts 39C tox inconclusive
Cc1[nH]c2ccccc2c1SCC(=O)N1CCOCC1	p53ts 39C tox 12.6µM
COc1ccc(NC2=Nc3ccccc3CC2)cc1	IkB sig inh inconclusive
COc1cc(/C=N/O)ccc1OCc1ccc(C(=O)O)cc1	p53ts 39C tox 8.91µM, p53ts 32C tox 8.91µM (no result: Imprint erasure, IkB sig inh)
Nc1ccc(S(=O)(=O)O)cc1	none
O=C(/C=C/c1ccccc1)c1cccs1	p53ts 32C tox 32µM (no result: IkB sig inh)
O=C(COc1ccccc1Cl)Nc1ccc(Cl)cn1	p53ts 39C tox 16µM, p53ts 32C tox 13µM
NCCCCNS(=O)(=O)c1cccc2c(Cl)cccc12	p53ts 39C tox 16µM
Cc1ccc(-n2nc(-c3ccc(N)cc3)cc2N)cc1	none
C[C@H]1C[C@@H]2[C@H]3CCC4=CC(=O)C=C[C@@]4(C)[C@]3(Cl)[C@@H](Cl)C[C@]2(C)[C@]1(O)C(=O)COP(=O)(O)O	none (no result: p53ts 39C tox, Imprint erasure, p53ts 32C tox)
Cc1c(C(=O)Nc2ccc(-c3nnc4n3CCCCC4)cc2)oc2c1ccc1ccccc12	p53ts 32C tox 1µM (no result: Imprint erasure, IkB sig inh)
Cc1ccc(NC(=O)Cn2c(=O)n(-c3ccc(C)cc3)c(=O)c3ccc(C(=O)NCc4ccccc4Cl)cc32)cc1	p53ts 39C tox 1.26µM, IkB sig inh inconclusive, p53ts 32C tox 6.31µM
Fc1ccc(Nc2nc(-c3ccoc3)nc3ccccc23)cc1	none
CCS(=O)(=O)N1CCc2cc(C(=O)N3CCN(c4cccc(C(F)(F)F)c4)CC3)ccc21	IkB sig inh inconclusive
COc1cccc(-c2nccc(N(C)Cc3ccco3)n2)c1	p53ts 39C tox 10µM, p53ts 32C tox 10µM
O=S(=O)(Nc1cccc(-c2ccc(N3CCCCC3)nn2)c1)c1cccs1	p53ts 39C tox 6.3µM, p53ts 32C tox 10µM
N[C@@H](C(=O)O)[C@@H]1C[C@H]1C(=O)O	none (no result: p53ts 39C tox, Imprint erasure, p53ts 32C tox)
CCc1ccc(Nc2nc3c(S(=O)(=O)c4cccc(Cl)c4)nnn3c3ccsc23)cc1	none
COc1cccc(-c2cc(C(=O)Nc3cccc(O)c3)no2)c1	p53ts 39C tox 3.16µM, IkB sig inh inconclusive, p53ts 32C tox 2.51µM
O=C(c1cc2ccc3cccnc3c2[nH]1)N1CCCCC1	p53ts 39C tox 0.63µM, IkB sig inh inconclusive, p53ts 32C tox 1.6µM
CC1CCCN(C(=O)c2cc3ccc4cccnc4c3[nH]2)C1 (configuration not stated)	p53ts 39C tox 1.6µM, IkB sig inh inconclusive, p53ts 32C tox 0.79µM
N#Cc1cccc(-c2nc(NCc3cccnc3)c3ccccc3n2)c1	none
O=C(COc1ccc(Cl)cc1Cl)NCc1ccncc1	none
CN(Cc1ccccc1)C(=O)[C@H](Cc1ccc2ccccc2c1)NC(=O)[C@@H]1C[C@@H](O)CN1C(=O)c1cn(C)c2ccccc12	none (no result: p53ts 39C tox, IkB sig inh, p53ts 32C tox)

Screens (PubChem BioAssay)
